Compound activity: PubChem BioAssay, several laboratories
Rows were chosen to be rich in hits. Some 6.6% of all compounds tested hit in one or more screens of this group.
MPTP block: mitochondrial permeability transition pore inhibitors, primary screen, biochemical, isolated mouse mitochondria, absorbance; AID 602449, 2012; actives 1.4% (n = 360,000); inhibition, % at 10 µM; Ca2+ swelling absorbance, 30 min;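 active = inhibition of 50% or more, scaled per plate between neutral and stimulator controls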
Beta apoptosis: inhibitors of cytokine-induced beta cell apoptosis, primary screen, luminescence. INS-1E cytokine-induced death, ATP luminescence, 48 h; percent of positive-control rescue, neutral wells zero. protection from apoptosis, % (concentration not given with the values). AID 435005, 2010. actives 0.8% (n = 300,000);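 active = Every replicate reaches about 75%, or at least half do and their mean reaches it too, limit read from the data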;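 also: higher means more ATP so stronger rescue from cytokine killing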
NR3A LBD binder: binders of NR3A ligand-binding domain, primary screen, biophysical, differential scanning fluorimetry, uHTS | NR3A LBD differential scanning fluorimetry, Tm shift; 0% = protein alone, 100% = glycine-bound protein | actives 2.5% (n = 340,000) | Glutamate receptor ionotropic, NMDA 3A (GRIN3A) ligand-binding domain | Tm shift relative to glycine control, % at 25 µM;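 active = melting temperature shift of at least 10% of the positive control shift, at one fixed dose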
Mdm2 MdmX PPI: inhibitors of human Mdm2-MdmX association, primary screen, cell-based, luminescence, split luciferase, SaOS-2, uHTS; SaOS-2 split-luciferase Mdm2/MdmX complementation; inhibition, % at 8 µM; actives 3% (n = 330,000);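 active = inhibition of at least 50% at 8 µM in the primary screen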
Target sequence (O15151 whole entry, looked up): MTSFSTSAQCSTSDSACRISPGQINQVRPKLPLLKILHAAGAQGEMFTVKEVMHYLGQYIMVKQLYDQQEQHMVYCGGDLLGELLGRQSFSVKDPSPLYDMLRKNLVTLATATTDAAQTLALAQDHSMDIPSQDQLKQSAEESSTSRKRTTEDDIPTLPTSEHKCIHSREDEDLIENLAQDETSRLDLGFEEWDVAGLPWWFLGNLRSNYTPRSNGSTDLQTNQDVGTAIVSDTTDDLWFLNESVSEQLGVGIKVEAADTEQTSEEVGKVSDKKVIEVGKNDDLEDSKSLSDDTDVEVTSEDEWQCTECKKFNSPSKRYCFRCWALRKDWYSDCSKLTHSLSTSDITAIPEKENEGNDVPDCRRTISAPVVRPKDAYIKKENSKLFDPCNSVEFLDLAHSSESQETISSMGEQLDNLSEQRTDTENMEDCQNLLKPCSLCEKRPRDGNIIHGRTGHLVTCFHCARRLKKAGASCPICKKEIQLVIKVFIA
Target sequence (Q00987 whole entry, looked up): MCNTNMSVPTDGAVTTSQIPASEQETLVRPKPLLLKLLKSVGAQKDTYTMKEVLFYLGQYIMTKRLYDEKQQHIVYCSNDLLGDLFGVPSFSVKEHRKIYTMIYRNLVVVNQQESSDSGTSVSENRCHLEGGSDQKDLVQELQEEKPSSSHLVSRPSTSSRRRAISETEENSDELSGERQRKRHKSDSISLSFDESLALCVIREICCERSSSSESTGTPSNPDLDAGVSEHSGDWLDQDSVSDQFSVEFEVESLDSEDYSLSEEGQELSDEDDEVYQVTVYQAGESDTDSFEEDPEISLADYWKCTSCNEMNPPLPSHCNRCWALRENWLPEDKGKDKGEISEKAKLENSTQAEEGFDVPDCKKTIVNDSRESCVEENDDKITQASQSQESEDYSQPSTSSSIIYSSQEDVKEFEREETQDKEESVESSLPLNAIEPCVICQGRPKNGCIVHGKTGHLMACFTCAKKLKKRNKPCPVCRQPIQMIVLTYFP
Gli-Sufu block: Gli-Sufu pathway antagonists, primary screen, luciferase luminescence, Sufu-KO-LIGHT cells, uHTS; actives 0.74% (n = 340,000); Sufu-KO-LIGHT fibroblasts, Gli luciferase reporter luminescence; inhibition, % at 5 µM;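 active = inhibition above about 55%, limit read from the data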
CSC inhib: cancer stem cell viability inhibitors, primary screen, luminescence; cancer stem cell-like cells viability; inhibition, % at 7.5 µM; actives 1.1% (n = 300,000); AID 2717, 2010; in the data active = inhibition above about 75%; tested in HMLE shEcad cells
Mdm2-MdmX conf: Mdm2-MdmX complex disruptors, retested hits, confirmation, luminescence, single concentration | shares compounds with Mdm2 MdmX PPI | Mdm2-MdmX binding, luminescent assay | inhibition, % at 8 µM | actives 55% (n = 10,000) | AID 489028, 2010; in the data active = inhibition above about 40%
FLuc counter: full-length luciferase signal inhibition, confirmation, counter-screen for Mdm2/MdmX interaction inhibitor project, cell-based, single concentration, SaOS-2; inhibition, % at 8 µM; actives 77% (n = 6,200); shares compounds with Mdm2 MdmX PPI; SaOS-2 full-length luciferase counterscreen, luminescence;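 active = mean inhibition at 8 µM reaching about 37%, which flags the compound as non-specific, limit read from the data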;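 also: p53-null SaOS-2 cells with luciferase driven by a doxycycline-inducible promoter; compound on cells about two nights before reading with doxycycline added after day one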
Hits are given with their value; – = inactive; · = not tested or not shown.

SMILES	MPTP block	Beta apoptosis	NR3A LBD binder	Mdm2 MdmX PPI	Gli-Sufu block	CSC inhib	Mdm2-MdmX conf	others
COc1ccc(OC)c(NC(=O)Nc2ccc3c(c2)OCO3)c1	–	–	–	–	–	–	·
CC(C)OC(=O)/C=C1\C[C@@H](c2ccccc2C(F)(F)F)O[C@@H](c2ccccc2C(F)(F)F)O1	–	·	·	·	·	·	·
CC(=O)OC(C)(C)/C=C/C(=O)[C@](C)(O)C1[C@H](O)C[C@@]2(C)C3CC=C4C(C=C(O[C@@H]5O[C@H](CO)[C@@H](O)[C@H](O)[C@H]5O)C(=O)C4(C)C)[C@]3(C)C(=O)C[C@]12C (some centres undefined)	–	–	16	96	–	–	–
COC(=O)c1ccccc1COc1cccn2c(N(C)Cc3cccs3)c(C)nc12	–	·	·	·	·	·	·
COc1ccc(Cn2c(=O)[nH]c3cc(C(=O)NCc4ccc5c(c4)OCO5)ccc3c2=O)cc1	–	–	–	65.0	–	–	–
CN(C)CCCn1c2c(c(SCC(=O)Nc3ccc4c(c3)OCCO4)nc1=O)CCCC2	–	·	·	·	·	·	·
CCOC(=O)c1ccc(NC(=S)NCC(O)c2ccccc2)cc1 (centres undefined)	–	–	10	–	–	–	·
Cc1cccc(-c2ccc3[nH]c4c(c3c2)CCN2C[C@@H]([C@H](C)OC(=O)Nc3ccccc3C)[C@@H](N(C)C(=O)Nc3ccccc3C)C[C@@H]42)c1	–	·	·	·	·	·	·
CC(=O)c1ccc(NC(=O)c2cc(CC(C)C)nc3ccccc23)cc1	–	–	–	57.7	·	–	65.8	FLuc counter=–
COc1cccc(C2CC3(CC(C)(C)NC(=S)N3)Oc3cc(O)ccc32)c1 (centres undefined)	–	·	–	–	–	·	·
COc1ccc(-c2cc(C(=O)Nc3cc(Br)ccc3O)no2)cc1	–	–	–	83	–	–	–	FLuc counter=101
COC(=O)c1[nH]c2ccc(Br)cc2c1NC(=O)CN1CCCc2ccccc21	–	–	–	53.4	–	–	–
CCN(CC)C(=O)C1CCCN(C(=O)Nc2ccc(NC(=O)N3CCCC(C(=O)N(CC)CC)C3)cc2)C1 (centres undefined)	–	–	–	–	–	–	·
COC(=O)c1cc(NS(=O)(=O)c2ccc(N3CCCCC3)c([N+](=O)[O-])c2)cc(C(=O)OC)c1	–	·	–	–	–	–	·
Nc1c(Cl)cc(-c2csc(N3CCCC3c3nc4cc(Cl)c(Cl)cc4n3CCCO)n2)cc1Cl (centres undefined)	–	–	–	–	–	–	·
CN(C)CCCNC(=O)C[C@H]1C[C@H](C(=O)N2CCOCC2)[C@@]2(CCC3CCCC3)c3[nH]c4cc(-c5ccco5)ccc4c3CCN2C1=O	–	·	–	94.9	–	·	–
Cc1cc(OCC(=O)Nc2ccc(F)c(F)c2)nc(C(C)C)n1	–	–	–	–	·	–	·
COc1ccc(-c2csc(C(O)c3ccc(F)cc3)n2)cn1 (centres undefined)	–	·	·	·	·	·	·
COc1ccc(/C=N/NC(=O)Cn2nc([N+](=O)[O-])cc2C)c(OC)c1OC	–	–	–	–	–	–	·
C=CCn1c(SCC(=O)c2c(N)n(C)c(=O)n(C)c2=O)nnc1-c1ccccc1F	–	·	–	–	–	–	·
O=C(COc1ccc2cc(Br)ccc2c1Br)N1CCOCC1	–	–	–	–	–	–	·
CCc1ccc(CN(C)Cc2c(C(=O)N3CCOCC3)nc3c(C)cccn23)nc1	–	·	·	·	·	·	·
CCn1c(=O)c2cc(C(=O)Nc3ccccc3OC)sc2c2ccccc21	–	–	–	61.4	–	–	–	FLuc counter=73.0
CCOC(=O)c1sc(=NC(=O)c2ccc(S(=O)(=O)N(C)c3ccccc3)cc2)n(C)c1C	–	–	–	62.6	–	–	–
COc1ccc(Cl)cc1NC(=O)CSC1=NN2CCCC(=O)N=C2S1	–	–	–	–	–	·	·
Cc1cc(C)c2c(c1)/C(=N/Nc1ccc(S(N)(=O)=O)cc1[N+](=O)[O-])CCC2	–	–	–	–	–	–	·
COc1ccc(NC(=O)c2cc(-c3ccccc3)nc3c2c(C)nn3-c2ccccc2)c(OC)c1	–	–	13	54	–	–	–
